From PubChem BioAssay
The source made the active and inactive calls.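 Rule for the calls: active = compound whose remaining NAD level is above about 45 nM (limit read from the data); inactive = the rest.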

Biological target: NAD(+) hydrolase SARM1 (Homo sapiens) (UniProt Q6SZW1)
Assay: SARM1 TIR NADase inhibitors, cell lysate, NAD-Glo luminescence (AID 1508614);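 note: higher remaining NAD means stronger inhibition of SARM1 NADase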
Conditions: SAM-TIR HEK293T lysate NADase, at 1 µM, hits give high values

Chain of NAD(+) hydrolase SARM1 (Homo sapiens) (Q6SZW1 whole entry, looked up): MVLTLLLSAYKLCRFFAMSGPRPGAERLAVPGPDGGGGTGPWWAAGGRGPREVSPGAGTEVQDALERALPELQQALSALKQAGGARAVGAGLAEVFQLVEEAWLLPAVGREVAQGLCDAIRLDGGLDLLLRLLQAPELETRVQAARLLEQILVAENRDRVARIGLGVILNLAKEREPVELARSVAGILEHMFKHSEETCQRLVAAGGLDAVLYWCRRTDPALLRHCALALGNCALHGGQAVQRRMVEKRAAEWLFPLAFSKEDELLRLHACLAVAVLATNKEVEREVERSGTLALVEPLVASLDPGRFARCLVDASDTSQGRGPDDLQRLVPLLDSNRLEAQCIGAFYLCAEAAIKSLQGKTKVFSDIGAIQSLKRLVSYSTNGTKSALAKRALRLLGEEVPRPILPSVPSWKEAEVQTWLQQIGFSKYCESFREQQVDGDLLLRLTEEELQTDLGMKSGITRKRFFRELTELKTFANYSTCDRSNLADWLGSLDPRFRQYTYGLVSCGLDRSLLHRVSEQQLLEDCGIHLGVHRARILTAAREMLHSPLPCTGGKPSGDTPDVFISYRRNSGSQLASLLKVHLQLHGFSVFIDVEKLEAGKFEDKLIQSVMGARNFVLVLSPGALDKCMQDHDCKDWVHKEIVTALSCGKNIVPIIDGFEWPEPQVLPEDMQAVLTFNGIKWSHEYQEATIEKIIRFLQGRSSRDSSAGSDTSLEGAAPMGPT

Remaining NAD, inactive:
Cc1ccc2c(Br)cc(Br)c(OC(=O)c3ccccc3)c2n1 10 nM
CCC(=O)Oc1ccc2c(c1)CC[C@@H]1[C@@H]2CC[C@]2(C)[C@@H](OC(=O)CC)CC[C@@H]12 10 nM
OC[C@@H](O)[C@@H](O)CO 10 nM
NC(=O)[C@@H]1CCCN1C(=O)[C@H](Cc1cnc[nH]1)NC(=O)[C@@H]1CCC(=O)N1 10 nM
COc1ccc2nc([S@@](=O)Cc3ncc(C)c(OC)c3C)[nH]c2c1 10 nM
Oc1ccc(Cl)c2c1CCC2 10 nM
CCCCCCCCCCCCCCCC(=O)OC[C@H](O)[C@H]1OC(=O)C(O)=C1O 10 nM
C[C@]12CC[C@@H]3c4ccc(OC(=O)c5ccccc5)cc4CC[C@H]3[C@@H]1CC[C@@H]2O 10 nM
O=C(O)[C@H](O)[C@@H](O)[C@H](O)[C@H](O)CO 10 nM
